Laboratory results from ChEMBL document CHEMBL3988442, “University of Dundee, Small-Polar-MMV Screening Library” (2021).
For some of these results: Entries with a potency or affinity are not part of this list.

Columns and labels:
Set-up in all cases: scale not given: direction of the effect not stated beside the values
[1] = target: Protein translocase subunit SecA (Escherichia coli (strain K12)) (UniProt P10408); assay: Assay to Identify E. coli SecA ATPase Inhibitors; format: functional; conditions: 30 µM
Chain of Protein translocase subunit SecA (Escherichia coli (strain K12)) (P10408 whole entry): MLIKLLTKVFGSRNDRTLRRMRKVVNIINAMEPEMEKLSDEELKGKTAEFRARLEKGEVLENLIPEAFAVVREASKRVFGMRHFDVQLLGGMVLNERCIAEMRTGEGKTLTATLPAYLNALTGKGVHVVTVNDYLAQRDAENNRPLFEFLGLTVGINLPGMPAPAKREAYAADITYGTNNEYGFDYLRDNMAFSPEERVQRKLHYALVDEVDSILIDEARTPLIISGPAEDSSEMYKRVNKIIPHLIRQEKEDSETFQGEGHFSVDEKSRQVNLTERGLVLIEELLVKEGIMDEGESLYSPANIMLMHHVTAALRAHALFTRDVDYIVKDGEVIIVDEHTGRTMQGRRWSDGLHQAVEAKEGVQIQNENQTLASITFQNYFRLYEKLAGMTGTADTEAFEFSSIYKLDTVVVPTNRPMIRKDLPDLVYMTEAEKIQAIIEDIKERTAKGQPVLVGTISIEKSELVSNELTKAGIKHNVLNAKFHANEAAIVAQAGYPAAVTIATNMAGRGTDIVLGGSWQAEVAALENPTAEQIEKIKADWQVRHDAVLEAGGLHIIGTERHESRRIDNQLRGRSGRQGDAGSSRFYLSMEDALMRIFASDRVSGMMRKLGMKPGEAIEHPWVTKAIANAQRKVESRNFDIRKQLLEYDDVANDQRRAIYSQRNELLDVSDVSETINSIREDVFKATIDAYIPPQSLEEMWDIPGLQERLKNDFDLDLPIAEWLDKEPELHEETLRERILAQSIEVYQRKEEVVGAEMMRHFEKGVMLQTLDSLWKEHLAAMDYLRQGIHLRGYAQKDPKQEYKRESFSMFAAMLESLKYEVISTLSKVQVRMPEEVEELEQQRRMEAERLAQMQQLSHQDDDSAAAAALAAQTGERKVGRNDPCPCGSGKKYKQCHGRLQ

[2] = target: T1, Ubiquitin-activating enzyme e1, putative (Leishmania donovani (strain BPK282A1)) (UniProt E9BSI1); assay: Leishmania donovani Ubiquitin Activating Enzyme (LdE1); format: functional; conditions: 30 µM
T1 sequence (whole entry): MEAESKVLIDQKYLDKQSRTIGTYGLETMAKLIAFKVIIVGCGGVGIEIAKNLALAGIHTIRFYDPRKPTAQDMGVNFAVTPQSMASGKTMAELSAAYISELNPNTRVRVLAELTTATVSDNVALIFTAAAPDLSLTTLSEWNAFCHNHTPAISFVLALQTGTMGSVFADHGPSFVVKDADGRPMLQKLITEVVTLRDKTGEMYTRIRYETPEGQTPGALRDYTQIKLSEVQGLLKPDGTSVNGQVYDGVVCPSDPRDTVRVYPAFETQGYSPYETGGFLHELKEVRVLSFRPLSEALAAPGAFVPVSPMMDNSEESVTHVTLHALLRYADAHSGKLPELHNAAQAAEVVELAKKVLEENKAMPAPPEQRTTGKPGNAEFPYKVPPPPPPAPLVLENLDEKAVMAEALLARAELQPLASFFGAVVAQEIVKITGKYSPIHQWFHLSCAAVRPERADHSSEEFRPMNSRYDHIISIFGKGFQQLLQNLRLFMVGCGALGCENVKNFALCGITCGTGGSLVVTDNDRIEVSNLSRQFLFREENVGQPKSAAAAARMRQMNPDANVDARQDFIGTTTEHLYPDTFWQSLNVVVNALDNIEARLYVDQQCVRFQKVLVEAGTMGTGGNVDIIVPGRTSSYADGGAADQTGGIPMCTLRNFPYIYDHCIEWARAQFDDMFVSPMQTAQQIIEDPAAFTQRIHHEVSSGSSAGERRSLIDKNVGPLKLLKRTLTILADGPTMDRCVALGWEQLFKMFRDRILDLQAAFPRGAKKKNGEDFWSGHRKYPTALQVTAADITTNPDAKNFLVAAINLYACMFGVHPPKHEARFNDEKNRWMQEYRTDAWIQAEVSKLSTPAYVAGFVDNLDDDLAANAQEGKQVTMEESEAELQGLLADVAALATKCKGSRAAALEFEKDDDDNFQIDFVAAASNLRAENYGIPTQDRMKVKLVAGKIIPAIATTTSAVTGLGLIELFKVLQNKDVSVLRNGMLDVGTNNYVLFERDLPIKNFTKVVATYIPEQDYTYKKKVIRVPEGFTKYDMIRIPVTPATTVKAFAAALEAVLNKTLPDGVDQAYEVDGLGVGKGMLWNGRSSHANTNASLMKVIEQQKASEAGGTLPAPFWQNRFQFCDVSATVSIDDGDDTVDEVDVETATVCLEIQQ

[3] = target: Sialic acid-binding Ig-like lectin 9 (Homo sapiens) (UniProt Q9Y336); assay: Hs-Siglec9 ALPHAscreen SOP 20170721; conditions: 10 µM
Chain of Sialic acid-binding Ig-like lectin 9 (Homo sapiens) (Q9Y336 whole entry): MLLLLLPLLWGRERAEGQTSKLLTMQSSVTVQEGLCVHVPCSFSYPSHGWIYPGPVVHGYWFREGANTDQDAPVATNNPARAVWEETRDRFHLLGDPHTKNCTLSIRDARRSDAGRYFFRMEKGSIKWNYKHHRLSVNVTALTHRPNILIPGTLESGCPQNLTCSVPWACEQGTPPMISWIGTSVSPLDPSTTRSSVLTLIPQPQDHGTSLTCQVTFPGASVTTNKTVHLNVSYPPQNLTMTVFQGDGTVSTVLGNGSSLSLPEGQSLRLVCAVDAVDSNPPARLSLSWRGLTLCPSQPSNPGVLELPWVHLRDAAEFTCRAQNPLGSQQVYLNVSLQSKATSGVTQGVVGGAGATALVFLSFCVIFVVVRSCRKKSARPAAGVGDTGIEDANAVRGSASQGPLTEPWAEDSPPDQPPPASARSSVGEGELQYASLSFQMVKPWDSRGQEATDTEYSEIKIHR

Trypanosoma cruzi = assay: Trypanosoma cruzi phosphomannomutase and mannose-1-phosphate guanylyltransferase assay; format: functional; conditions: 10 µM
[4] = target: T2, Arginase-2, mitochondrial (Homo sapiens) (UniProt P78540); assay: in vitro enzyme assay to detect the production of urea directly proportional to the activity of Arginase II; format: functional; conditions: 33.3 µM; note: in the data most compounds retested in dose-response had high values
T2 sequence (whole entry): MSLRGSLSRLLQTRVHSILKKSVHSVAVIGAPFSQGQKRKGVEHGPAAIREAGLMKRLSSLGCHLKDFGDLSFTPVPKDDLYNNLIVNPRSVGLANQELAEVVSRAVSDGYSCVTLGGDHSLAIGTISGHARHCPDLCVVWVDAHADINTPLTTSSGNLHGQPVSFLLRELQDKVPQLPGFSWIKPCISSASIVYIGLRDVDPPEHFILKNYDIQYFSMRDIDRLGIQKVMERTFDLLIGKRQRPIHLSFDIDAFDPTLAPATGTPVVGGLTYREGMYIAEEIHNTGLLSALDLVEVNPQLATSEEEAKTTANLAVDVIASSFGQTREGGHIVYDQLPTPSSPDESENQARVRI

[5] = target: T3, Proteasome subunit beta (Trypanosoma cruzi) (UniProt O96673); assay: Trypanosoma cruzi proteasome chymotrypsin-like activity (TcProtChymo) assay.; note: in the data most compounds retested in dose-response had high values; format: functional; conditions: 9.37 µM
T3 sequence (whole entry): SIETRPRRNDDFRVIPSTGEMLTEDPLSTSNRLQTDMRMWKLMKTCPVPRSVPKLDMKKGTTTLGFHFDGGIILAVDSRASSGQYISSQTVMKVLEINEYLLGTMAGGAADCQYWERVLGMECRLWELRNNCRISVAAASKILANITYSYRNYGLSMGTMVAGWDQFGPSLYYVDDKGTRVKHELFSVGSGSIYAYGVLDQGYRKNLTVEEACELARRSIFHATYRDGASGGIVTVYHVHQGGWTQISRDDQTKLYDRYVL

Homo sapiens = organism: Homo sapiens; assay: To identify inhibition of the IFN signalling (Jak-Stat) pathway via expression of an eGFP reporter gene under the control of an IFN-stimulated response element (ISRE) containing MxA promoter.; format: functional; conditions: 30 µM
[6] = target: T4, Tyrosyl-tRNA synthetase, putative (Trypanosoma cruzi (strain CL Brener)) (UniProt Q4DSP6); assay: Trypanosoma cruzi tyrosyl tRNA synthetase (TcYRS) _High Tyrosine SOP; format: functional; conditions: 30 µM; note: in the data most compounds retested in dose-response had high values
T4 sequence (whole entry): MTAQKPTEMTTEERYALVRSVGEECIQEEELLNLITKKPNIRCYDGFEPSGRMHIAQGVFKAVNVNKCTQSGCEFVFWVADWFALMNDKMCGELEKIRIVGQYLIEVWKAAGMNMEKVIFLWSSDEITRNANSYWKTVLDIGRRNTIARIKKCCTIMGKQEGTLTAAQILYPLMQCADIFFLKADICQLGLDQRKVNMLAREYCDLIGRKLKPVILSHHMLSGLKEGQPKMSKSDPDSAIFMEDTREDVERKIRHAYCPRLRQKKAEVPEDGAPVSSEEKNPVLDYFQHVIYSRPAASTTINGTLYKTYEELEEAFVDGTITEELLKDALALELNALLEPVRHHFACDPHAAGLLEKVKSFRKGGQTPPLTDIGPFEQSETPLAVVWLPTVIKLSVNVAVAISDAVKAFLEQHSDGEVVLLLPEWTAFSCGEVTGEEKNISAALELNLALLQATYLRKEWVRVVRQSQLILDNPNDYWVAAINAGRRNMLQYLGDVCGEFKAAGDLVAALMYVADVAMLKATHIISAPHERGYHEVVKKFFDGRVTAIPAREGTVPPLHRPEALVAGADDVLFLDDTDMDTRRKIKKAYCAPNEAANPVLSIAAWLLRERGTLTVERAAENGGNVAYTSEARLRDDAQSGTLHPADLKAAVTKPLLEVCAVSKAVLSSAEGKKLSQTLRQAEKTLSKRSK

[7] = target: T4, Tyrosyl-tRNA synthetase, putative (Trypanosoma cruzi (strain CL Brener)); assay: Trypanosoma cruzi tyrosyl tRNA synthetase (TcYRS) SOP; format: functional; conditions: 30 µM
[8] = target: Chromo domain-containing protein 1 (Saccharomyces cerevisiae (strain ATCC 204508 / S288c) (Baker's yeast)) (UniProt P32657); assay: ScCHD-1 Enzyme Inhibition Assay; format: functional; conditions: 30 µM; note: in the data most compounds retested in dose-response had high values
Chain of Chromo domain-containing protein 1 (Saccharomyces cerevisiae (strain ATCC 204508 / S288c) (Baker's yeast)) (P32657 whole entry, the tested form may be a part): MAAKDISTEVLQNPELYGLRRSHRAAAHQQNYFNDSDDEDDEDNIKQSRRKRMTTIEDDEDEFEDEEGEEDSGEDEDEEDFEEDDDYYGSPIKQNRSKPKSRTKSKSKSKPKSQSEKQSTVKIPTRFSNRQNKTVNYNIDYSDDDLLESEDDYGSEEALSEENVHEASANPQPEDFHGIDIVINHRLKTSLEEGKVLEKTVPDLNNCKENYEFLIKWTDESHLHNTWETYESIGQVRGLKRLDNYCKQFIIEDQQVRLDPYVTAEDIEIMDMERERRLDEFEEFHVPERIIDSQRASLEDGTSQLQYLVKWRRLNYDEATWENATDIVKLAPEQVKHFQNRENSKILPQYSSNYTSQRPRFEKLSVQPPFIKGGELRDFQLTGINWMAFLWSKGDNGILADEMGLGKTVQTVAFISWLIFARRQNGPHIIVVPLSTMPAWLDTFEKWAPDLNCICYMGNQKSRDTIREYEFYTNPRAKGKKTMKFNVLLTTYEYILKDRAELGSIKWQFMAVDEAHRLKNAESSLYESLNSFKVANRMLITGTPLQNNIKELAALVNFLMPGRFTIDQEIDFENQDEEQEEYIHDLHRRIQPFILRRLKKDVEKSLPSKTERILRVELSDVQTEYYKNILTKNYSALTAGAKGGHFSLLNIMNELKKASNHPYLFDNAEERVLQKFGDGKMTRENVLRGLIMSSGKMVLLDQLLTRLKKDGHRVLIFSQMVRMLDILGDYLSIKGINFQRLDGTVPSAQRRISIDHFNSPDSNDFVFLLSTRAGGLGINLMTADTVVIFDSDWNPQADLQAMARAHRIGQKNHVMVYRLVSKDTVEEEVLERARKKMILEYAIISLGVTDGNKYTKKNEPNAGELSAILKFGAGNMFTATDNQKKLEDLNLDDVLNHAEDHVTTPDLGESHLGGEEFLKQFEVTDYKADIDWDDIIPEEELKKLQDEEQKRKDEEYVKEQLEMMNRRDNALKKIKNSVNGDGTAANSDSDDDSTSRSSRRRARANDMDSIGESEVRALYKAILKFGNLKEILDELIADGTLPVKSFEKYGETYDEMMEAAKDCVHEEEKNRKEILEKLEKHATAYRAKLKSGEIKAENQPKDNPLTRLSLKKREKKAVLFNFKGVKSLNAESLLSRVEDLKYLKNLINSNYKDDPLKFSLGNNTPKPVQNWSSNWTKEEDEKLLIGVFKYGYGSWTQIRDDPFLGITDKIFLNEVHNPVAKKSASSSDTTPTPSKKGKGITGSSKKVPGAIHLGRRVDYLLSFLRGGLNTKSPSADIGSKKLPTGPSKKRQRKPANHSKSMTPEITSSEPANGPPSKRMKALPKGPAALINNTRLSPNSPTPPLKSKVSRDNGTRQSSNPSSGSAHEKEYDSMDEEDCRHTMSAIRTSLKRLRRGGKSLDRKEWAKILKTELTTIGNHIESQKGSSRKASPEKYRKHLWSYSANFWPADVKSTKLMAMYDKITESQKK

Compound	Percent Effect [1] [%]	Percent Effect [2] [%]	Percent Effect [3] [%]	Percent Effect (Trypanosoma cruzi) [%]	Percent Effect [4] [%]	Percent Effect [5] [%]	Percent Effect (Homo sapiens) [%]	Percent Effect [6] [%]	Percent Effect [7] [%]	Percent Effect [8] [%]
COc1ccc(CN2CCC3(CC2)CCN(CC(C)C)C3=O)cc1	-1.79	-1.3	-0.794	-0.75	-3.2	-0.601	6.85	0.966	0	-5.19
Cc1nc(CN(C)C2CCN(CCCOc3ccccc3)C2)no1 (stereo not given)	0.729	23.4	-1.5	2.42	-5.94	20.9	8.47	8.82	21.2	-11.3
Cc1ccc(-c2nc(CN3CCCC(Cn4cncn4)C3)no2)cc1 (stereo not given)	-6.21	-2.6	0.0125	-0.373	-3.48	0.351	25.7	1.96	0	9.47
Cc1cc(N2CCC(NC(=O)C3CC3)CC2)nc(-c2ccncc2)n1	-0.846	23.4	0.849	2.98	-1.43	13	9.23	12.8	35.3	-0.543
Cc1cc(C(=O)NC2CCc3nc(C)cn3C2)[nH]n1 (stereo not given)	-3.96	2.67	4.26	-0.803	1.77	5.68	3.16	3.68	5.13	-7.74
Cc1cc(C)n(CC2CCCN2CCS(=O)(=O)c2ccccc2)n1 (stereo not given)	-0.665	-7.69	-1.27	0.845	9.43	-2.47	18.7	1.44	-1.21	1.56
CS(=O)(=O)NCC1CCCN(C(=O)COCC(F)(F)F)C1 (stereo not given)	-0.972	15.4	0.69	0.845	2.87	6.57	9.12	2.39	22.9	-7.07
